Measurements reported in PubChem BioAssay (NCATS).
Records with an inconclusive call do not appear. Calls of active or inactive are those of the source. Unless noted, the call rests on the fitted dose curve; in most records, active means well fitted curve in the direction sought with a large enough effect; inconclusive means small, poorly fitted or top-dose-only effect, or another doubt; inactive means no such curve, though single readings can be large; an effect the other way counts as inactive or inconclusive.

Legend:
[1] = target: Rap guanine nucleotide exchange factor 3 (Homo sapiens) (UniProt O95398); assay: Confirmatory qHTS for agonist of cAMP-regulated guanine nucleotide exchange factor 3 (EPAC1) (AID 1645881);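 further: EPAC1 catalysed release of BODIPY-GDP from Rap1B seen as fluorescence loss; 100% = effect of cAMP agonist control; nearly all actives have a fitted effect of over 75% in size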
Chain of Rap guanine nucleotide exchange factor 3 (Homo sapiens) (O95398 whole entry, looked up): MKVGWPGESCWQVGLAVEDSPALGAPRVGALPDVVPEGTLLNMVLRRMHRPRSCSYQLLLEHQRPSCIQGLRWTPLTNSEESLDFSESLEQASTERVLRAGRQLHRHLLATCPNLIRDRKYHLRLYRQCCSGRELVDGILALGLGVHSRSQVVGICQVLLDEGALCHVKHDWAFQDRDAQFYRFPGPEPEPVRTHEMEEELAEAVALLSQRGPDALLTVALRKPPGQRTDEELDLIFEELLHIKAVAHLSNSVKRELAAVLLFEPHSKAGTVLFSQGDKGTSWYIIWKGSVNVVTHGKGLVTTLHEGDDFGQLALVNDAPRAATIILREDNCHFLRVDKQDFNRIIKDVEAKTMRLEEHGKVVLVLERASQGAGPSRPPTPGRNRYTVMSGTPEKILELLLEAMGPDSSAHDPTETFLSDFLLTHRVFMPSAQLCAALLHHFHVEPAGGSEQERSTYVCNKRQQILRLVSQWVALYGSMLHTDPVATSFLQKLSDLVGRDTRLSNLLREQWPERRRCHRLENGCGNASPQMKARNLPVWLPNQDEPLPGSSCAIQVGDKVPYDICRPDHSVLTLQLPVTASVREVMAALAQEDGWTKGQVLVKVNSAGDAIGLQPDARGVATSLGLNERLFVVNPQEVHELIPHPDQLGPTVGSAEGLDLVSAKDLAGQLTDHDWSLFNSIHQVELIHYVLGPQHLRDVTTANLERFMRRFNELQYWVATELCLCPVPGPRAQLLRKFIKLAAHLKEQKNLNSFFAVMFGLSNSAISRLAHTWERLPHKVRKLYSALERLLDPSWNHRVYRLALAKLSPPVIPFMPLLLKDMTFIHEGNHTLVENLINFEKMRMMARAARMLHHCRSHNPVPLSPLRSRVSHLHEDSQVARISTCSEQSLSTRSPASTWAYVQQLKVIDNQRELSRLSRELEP

[2] = target: Rap guanine nucleotide exchange factor 4 (Homo sapiens) (UniProt Q8WZA2); assay: Confirmatory qHTS for agonist of cAMP-regulated guanine nucleotide exchange factor 4 (EPAC2) (AID 1645884);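 further: nucleotide exchange releases bodipy-GDP from Rap1 and this lowers its fluorescence; on the % scale 0 is the no-effect control and ±100 the full control effect; nearly all actives have a fitted effect of over 65% in size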
Chain of Rap guanine nucleotide exchange factor 4 (Homo sapiens) (Q8WZA2 whole entry, looked up): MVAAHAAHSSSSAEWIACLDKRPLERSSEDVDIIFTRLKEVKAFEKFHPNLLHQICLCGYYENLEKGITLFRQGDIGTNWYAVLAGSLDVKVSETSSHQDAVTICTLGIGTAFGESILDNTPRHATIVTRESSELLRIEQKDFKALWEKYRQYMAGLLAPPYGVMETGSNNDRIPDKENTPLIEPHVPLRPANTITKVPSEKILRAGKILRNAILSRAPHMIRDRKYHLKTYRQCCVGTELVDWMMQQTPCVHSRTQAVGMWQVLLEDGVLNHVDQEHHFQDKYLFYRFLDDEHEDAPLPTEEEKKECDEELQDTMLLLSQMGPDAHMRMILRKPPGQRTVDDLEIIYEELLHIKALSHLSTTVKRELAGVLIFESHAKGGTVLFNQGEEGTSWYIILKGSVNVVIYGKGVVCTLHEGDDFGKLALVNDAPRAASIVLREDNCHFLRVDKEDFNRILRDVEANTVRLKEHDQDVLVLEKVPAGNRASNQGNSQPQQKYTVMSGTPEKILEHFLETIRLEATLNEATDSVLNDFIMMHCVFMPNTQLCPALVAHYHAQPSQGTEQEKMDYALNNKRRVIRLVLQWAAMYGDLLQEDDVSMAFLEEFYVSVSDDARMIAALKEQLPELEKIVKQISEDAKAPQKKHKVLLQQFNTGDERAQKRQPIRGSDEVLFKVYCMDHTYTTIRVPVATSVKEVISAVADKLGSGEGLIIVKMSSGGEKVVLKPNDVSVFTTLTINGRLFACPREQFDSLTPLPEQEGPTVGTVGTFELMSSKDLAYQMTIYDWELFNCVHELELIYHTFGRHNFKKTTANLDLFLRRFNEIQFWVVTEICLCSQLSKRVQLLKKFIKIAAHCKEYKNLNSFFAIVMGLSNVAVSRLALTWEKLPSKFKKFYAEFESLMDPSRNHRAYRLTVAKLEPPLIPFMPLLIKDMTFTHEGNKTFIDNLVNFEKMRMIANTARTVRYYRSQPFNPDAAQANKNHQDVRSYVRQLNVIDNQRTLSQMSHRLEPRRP

[3] = target: Rap guanine nucleotide exchange factor 4 (Homo sapiens) (UniProt Q8WZA2); assay: Confirmatory qHTS for antagonist of cAMP-regulated guanine nucleotide exchange factor 4 (EPAC2) (AID 1645885); further: nearly all actives have a fitted effect of over 25% in size; further: potency means the concentration at half of the fitted maximal effect; on activity change, negative = inhibition: on the % scale 0 is the no-effect control and ±100 the full control effect
[4] = target: Rap guanine nucleotide exchange factor 3 (Homo sapiens) (UniProt O95398); assay: Counterscreen qHTS for antagonist of cAMP-regulated guanine nucleotide exchange factor 3 (EPAC1) (AID 1645888);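 further: fluorescence loss as bound BODIPY-GDP is released from Rap1B; % of control where 0% means no effect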
In short: (§1)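 Rap1B–BODIPY-GDP (250 nM) with 50 uM GDP; compounds pin-transferred to 9.74 nM–152 uM final (activator) or from 7.32 nM upwards (inhibitor). Fluorescence Ex/Em 480/540 nm read at 5 and 30 min, then after adding cAMP or buffer, at room temperature.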

[5] = target: Rap guanine nucleotide exchange factor 3 (Homo sapiens) (UniProt O95398); assay: Counterscreen qHTS for agonist of cAMP-regulated guanine nucleotide exchange factor 3 (EPAC1) (AID 1645889); further: % of control where 0% means no effect; nearly all actives have a fitted effect of over 40% in size
In short: as §1

[6] = AP1 Signaling Pathway (AID 357; active means well fitted curve in either direction with a large enough effect, not every such curve was filed as active; further: on the % scale 0 is the no-effect control and ±100 the full control effect); conditions: ME-180 (cervical carcinoma) AP-1-bla reporter, EGF-induced, beta-lactamase ratio, 5 h; at 7.69 µM (top of the series) unless noted
In short: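 AP-1-bla ME-180 cells with beta-lactamase reporter under AP-1 response element, stimulated with EC50 EGF; compounds titrated, 5 hours at 37 degrees Celsius. CCF4 read at 460/530 nm ratio; positive and negative modulators judged by AC50.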

[7] = NFAT Signaling Pathway (AID 444; active means well fitted curve in either direction with a large enough effect, not every such curve was filed as active;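 further: carbachol stimulus at about its EC50 of 1 µM final; on the % scale 0 is the no-effect control and ±100 the full control effect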); conditions: Jurkat NFAT-bla M1, carbachol, beta-lactamase ratio, 5 h; at 7.69 µM (top of the series) unless noted
In short: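 Jurkat cells with NFAT-driven β-lactamase reporter and co-expressed M1 receptor, stimulated with carbachol (final 1 uM, ~EC50), compound titration, 5 h at 37 °C. CCF4 loaded 1 h at RT; 460/530 nm ratio gave %activity and AC50.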

[8] = Stat Signaling Pathway (AID 446; active means well fitted curve in either direction with a large enough effect, not every such curve was filed as active;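 further: ME-180 cervical cancer cells given 40 pM IL-6 alongside compound; SIE-controlled beta-lactamase reporter measured as 460/530 nm FRET emission ratio; on the % scale 0 is the no-effect control and ±100 the full control effect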)
In short: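 Compound effects on IL-6-induced STAT reporter activity were measured in ME-180 cells. After overnight culture, cells were co-treated with 40 pM IL-6 for 5 hrs before beta-lactamase substrate loading at room temperature.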

[9] = target: Glucocorticoid receptor (Homo sapiens) (UniProt P04150); assay: GR-GFP Redistribution (AID 450;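 active means compounds whose dose series gives a full or clear partial fitted curve of increased nuclear translocation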; further: potency means the concentration at half of the fitted maximal effect); conditions: U2OS GR-GFP nuclear translocation, laser cytometry, 2 h
Chain of Glucocorticoid receptor (Homo sapiens) (P04150 whole entry, looked up): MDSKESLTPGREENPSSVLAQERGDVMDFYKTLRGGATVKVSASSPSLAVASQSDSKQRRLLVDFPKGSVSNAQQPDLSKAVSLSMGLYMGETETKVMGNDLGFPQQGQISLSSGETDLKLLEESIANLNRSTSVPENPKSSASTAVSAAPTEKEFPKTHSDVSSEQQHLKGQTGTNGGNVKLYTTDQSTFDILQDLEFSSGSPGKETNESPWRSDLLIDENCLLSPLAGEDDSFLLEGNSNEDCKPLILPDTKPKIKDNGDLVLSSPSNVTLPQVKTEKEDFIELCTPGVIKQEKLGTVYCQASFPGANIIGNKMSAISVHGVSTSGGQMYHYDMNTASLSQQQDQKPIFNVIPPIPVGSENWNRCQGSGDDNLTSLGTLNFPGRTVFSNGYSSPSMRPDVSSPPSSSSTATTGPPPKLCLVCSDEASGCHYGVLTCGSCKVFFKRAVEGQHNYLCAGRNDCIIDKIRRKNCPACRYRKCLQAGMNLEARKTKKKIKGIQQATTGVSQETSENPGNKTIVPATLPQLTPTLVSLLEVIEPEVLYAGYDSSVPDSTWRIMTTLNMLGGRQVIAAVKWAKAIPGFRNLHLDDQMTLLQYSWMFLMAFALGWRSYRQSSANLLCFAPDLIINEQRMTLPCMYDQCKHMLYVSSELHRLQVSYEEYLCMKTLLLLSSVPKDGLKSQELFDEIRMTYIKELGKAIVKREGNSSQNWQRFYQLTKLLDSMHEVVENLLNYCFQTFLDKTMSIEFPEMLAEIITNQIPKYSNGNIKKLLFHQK

O=C(c1ccc(-c2nnc(Nc3cccc(Cl)c3)c3ccccc23)cc1)N1C[C@H]2C[C@H](C1)c1cccc(=O)n1C2
inactive: Potency [1] | Potency [2] | Potency [3] | Potency [4] | Potency [5]

CCCCCC(=O)Nc1cccc(C2=NOC3(C2)C[C@@H](C(N)=O)N(C(=O)CC(c2ccccc2)c2ccccc2)C3)c1 (some centres undefined)
inactive: Potency [1] | activation [2] 9.87% [at 17.1 µM, percent relative to cAMP agonist control] | Potency [3] | activity change, negative = inhibition [4] -21.4% [at 30.8 µM] | activation [5] 34.5% [at 30.8 µM]

CCc1cc(C(=O)N=Nc2c(O)[nH]c3ccc([N+](=O)[O-])cc23)c2ccccc2n1
inactive: Potency [1] | Potency [2] | Potency [3] | Potency [4] | Potency [5]

Cc1ccc(C(C)C)c(OCCCn2c(=O)oc3ccc(C)cc32)c1
inactive: Potency [1] | Potency [2] | Potency [3] | Potency [4] | Potency [5]

Cc1cc(C)n2nc(C(=O)N/N=C/c3c4ccccc4cc4ccccc34)nc2n1
inactive: Potency [1] | activation [2] 2.45% [at 17.1 µM, percent relative to cAMP agonist control] | Potency [3] | activity change, negative = inhibition [4] 4.99% [at 30.8 µM] | activation [5] 34.9% [at 30.8 µM]

CCc1c(O)cc(=O)n(-c2ccccc2)c1-c1ccccc1
active: Potency [3] 84.9 µM
inactive: Potency [1] | Potency [2] | Potency [4] | Potency [5]

Cc1ccc(C(=O)OCC(=O)c2ccc(CC(=O)N3CCOCC3)s2)c(C)c1
inactive: Potency [1] | Potency [2] | Potency [3] | Potency [4] | Potency [5]

CCCCCCn1nc(C(=O)OCC(=O)c2c(N)n(C)c(=O)n(C)c2=O)c2ccccc2c1=O
inactive: Potency [1] | Potency [2] | Potency [3] | Potency [4] | Potency [5]

Cc1cc(Cl)ccc1OC(C)C(=O)Nc1ccc(C(=O)Nc2ccccc2C(=O)O)cc1 (centres undefined)
inactive: Potency [1] | Potency [2] | Potency [3] | Potency [4] | Potency [5]

CCOC(=O)C1CCCN(c2nc3ccccc3nc2C(C#N)C(=O)OC(C)C)C1 (centres undefined)
inactive: activity change, negative = inhibition [6] -3.2% [at 17.2 µM] | activity change, negative = inhibition [7] -22.1% [at 17.2 µM] | outcome [8] | Potency [9] > 20.6 µM | Potency [1] | activation [2] 6.19% [at 17.1 µM, percent relative to cAMP agonist control] | Potency [3] | activity change, negative = inhibition [4] 0.815% [at 30.8 µM] | activation [5] 36.1% [at 30.8 µM]
